# According to PubChem BioAssay (EPA / NIEHS):
# Calls of active or inactive are those of the source. The calls were made as follows: active = hit-call score of the fitted dose curve at least 0.9, where 1 is the maximum; inactive = score below 0.9.
# Assay: ATG_ISRE_CIS: Attagene CIS-FACTORIAL HepG2 Assay for human Interferon Regulatory Factor 1 (IRF1) binding to an Interferon-Stimulated Response Element (ISRE) (AID 2282948)
# Conditions: HepG2 ISRE cis-reporter (Attagene), mRNA transcription readout; actives raise or lower the signal
# Procedure: ATG_CIS is a cell-based, multiplexed-readout assay that uses HepG2, a human liver cell line, with measurements taken at 24 hours after chemical dosing in a 24-well plate.ATG_ISRE_CIS is one of 52 assay component(s) measured or calculated from the ATG_CIS assay. It is designed to make measurements of mRNA induction, a form of inducible reporter, as detected with fluorescence intensity signals by Reverse transcription polymerase chain reaction (RT-PCR) and Capillary electrophoresis technology.Data from the assay component ATG_ISRE_CIS was analyzed into 1 assay endpoint. This assay endpoint, ATG_ISRE_CIS, was analyzed with bidirectional fitting relative to DMSO as the negative control and baseline of activity. Using a type of inducible reporter, measures of mRNA for gain or loss-of-signal activity can be used to understand the reporter gene at the transcription factor-level as they relate to the gene IRF1. Furthermore, this assay endpoint can be referred to as a primary readout, because this assay has produced multiple assay endpoints where this one serves a reporter gene function. To generalize the intended target to other relatable targets, this assay endpoint is annotated to the dna binding intended target family, where the subfamily is interferon regulatory factors.
# Human liver HepG2 cells are transiently transfected with multiple reporter transcription units (MRTUs) in 6-well plates using FuGene 6 reagent (Roche; 3 ml FuGene/1 mg DNA). The MRTU constructs are regulated by a cis-regulating element (promoter). […] A major difference between the CIS and TRANS system is that in CIS activities of endogenous TFs are measured, whereas the TRANS assay evaluates changes in activities of exogenous, chimeric NR-Gal4 proteins. […] At the end of 24 hour incubation, total RNA was isolated using TriZol reagent (Invitrogen). The isolated RNA is then reverse-transcribed using oligo(dT) primer and Mo-MLV reverse transcriptase (Invitrogen) with DNAse I (Ambion) treatment for 30 min. The one-tenth of the produced cDNA was amplified by PCR using Taq DNA polymerase (Invitrogen) and two reporter sequence-specific primers. The PCR products were fluorescently labeled by primer extension with 6-arboxyfluorescein (6-FAM) 5'-labeled reporter sequence-specific primer (2 min at 95 C, 20 s at 68 C and 10 min at 72 C) and these products were digested with 5U of HpaI (New England Biolabs) for 2h at 37 C. The fragments were purified using Qiaquick PCR columns (Qiagen), analyzed on an ABI 3130xL genetic analyzer (Applied Biosystems) with peak positions identified by using a set of X-rhodamine (ROX)-labeled MapMarker1000 molecular weight standards (BioVentures). The raw capillary electrophoresis data was processed using Attagraph software (Attagene).
SMILES,outcome,AC50
CCCCOCCOCCOCCOCCO,inactive,–
CNCCCC12CCC(c3ccccc31)c1ccccc12,–,17.9 µM (active)
C=C(C)C(=O)NCCCN(C)C,inactive,–
OCc1cccnc1,inactive,–
OC1C(O)C(O)C(O)C(O)C1O (stereo not given),inactive,–
C/C=C(\C)C(=O)OCc1ccccc1,inactive,–
CC(=O)OCC=Cc1ccccc1,inactive,–
O=C1O[C@@H]2[C@@H](O)[C@H](O)O[C@@H]2[C@H]1O,inactive,–
N#Cc1nc(Cl)c(Cl)c(Cl)c1Cl,–,2.79 µM (active)
CN1[C@@H]2CC(OC(=O)[C@H](CO)c3ccccc3)C[C@H]1[C@@H]1O[C@@H]12 (stereo not given in full),inactive,–
CCCCCCCCCCCCN(CCCCCCCCCCCC)CCCCCCCCCCCC,inactive,–
O=P(c1ccccc1)(c1ccccc1)c1ccccc1,inactive,–
CC(=O)C(=O)O,inactive,–
OC1OC[C@@H](O)[C@H](O)[C@H]1O (stereo not given in full),inactive,–
C[C@H]1C[C@H]2[C@@H]3CCC4=CC(=O)C=C[C@]4(C)[C@@]3(F)[C@@H](O)C[C@]2(C)[C@@]1(O)C(=O)COP(=O)(O)O,inactive,–
CCCc1c(OCCCOc2ccc(OCC(=O)O)cc2)ccc(C(C)=O)c1O,inactive,–
CCn1c2ccccc2c2cc(N)ccc21,inactive,–
Nc1ccc(F)c([N+](=O)[O-])c1,inactive,–
O=C(O)c1cn(-c2ccc(F)cc2)c2cc(N3CCNCC3)c(F)cc2c1=O,inactive,–
CCCOCC(C)O (stereo not given),inactive,–

SMILES,outcome,AC50
CC(=O)c1c(C)cc(C(C)(C)C)cc1C,inactive,–
O=C(O)c1ccc([N+](=O)[O-])cc1,inactive,–
CC(C)(CO)[N+](=O)[O-],inactive,–
CC1COc2ccccc2N1C(=O)C(Cl)Cl (stereo not given),–,100 µM (active)
Cc1ccc(S)cc1,–,35.3 µM (active)
O=C1CCc2ccccc2O1,inactive,–
CN(C)CCOCCN(C)C,inactive,–
c1ccc(CCCc2ccccn2)cc1,inactive,–
CCCCOCCOCCSC#N,inactive,–
CCC(=O)OCc1ccccc1,inactive,–
CC(C)(COC(=O)c1ccccc1)COC(=O)c1ccccc1,inactive,–
COC(C)CCO (stereo not given),inactive,–
BrC1CCC(Br)C(Br)CCC(Br)C(Br)CCC1Br (stereo not given),–,87 µM (active)
CC(C)C1CCC(O)CC1 (stereo not given),inactive,–
CC(c1cc2ccccc2s1)N(O)C(N)=O (stereo not given),inactive,–
CC(=O)O[C@]1(C(C)=O)CC[C@H]2[C@@H]3C[C@H](C)C4=CC(=O)CC[C@]4(C)[C@H]3CC[C@@]21C,–,67.1 µM (active)
O=C(Nc1ccccc1)c1cc([N+](=O)[O-])ccc1Cl,–,38.3 µM (active)
CC(=O)/C=C/C1=C(C)CCCC1(C)C,inactive,–
O=[N+]([O-])c1ccc(C=Cc2ccc([N+](=O)[O-])cc2S(=O)(=O)O)c(S(=O)(=O)O)c1,inactive,–
ClCCCl,inactive,–
